Assay results published in PubChem BioAssay (Tox21).
Records with an inconclusive call do not appear. Activity calls are given as the source filed them. Calls come from the whole dose curve; as a rule, active = well fitted curve in the direction sought with a large enough effect in the repeat runs; inconclusive = weak or mixed curves; inactive = no such curve, though single readings can be large; an effect the other way counts as inactive or inconclusive.

Experiments:
[1] = qHTS RealTime-Glo MT Cell Viability Assay in HepG2 cells - 24 hour (AID 1224867); note: nearly all actives have a fitted effect of over 50% in size
Procedure, shortened: (§1)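 HepG2 cells (600/well) were dispensed with RealTime-Glo reagents, incubated 5 h at 37 °C, then treated with compounds in DMSO for up to 40 h. Nonlytic NanoLuc luminescence reflecting viable cells was read at each stated time point.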

[2] = qHTS RealTime-Glo MT Cell Viability Assay in HEK293 cells - 32 hour (AID 1224868); note: top concentration of the series differs between compounds; nearly all actives have a fitted effect of over 50% in size
Procedure, shortened: (§2)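 HEK293 cells seeded with NanoLuc/prosubstrate reagent, rested 5 h at 37 C, then dosed and kept at 37 C up to 40 h. Nonlytic real-time luminescence from viable cells read at 0, 8, 16, 24, 32 and 40 h.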

[3] = A CellTox Green Cytotoxicity Assay to monitor cytotoxicity in HEK293 cells - 0 hour (AID 1224869); note: nearly all actives have a fitted effect of over 50% in size
Procedure, shortened: (§3)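 Dead-cell fluorescence measured kinetically: asymmetric cyanine dye, HEK293, 600 cells/well, 5 h settle, 23 nL cpd/DMSO, 37 C, reads 0–40 h every 8 h.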

[4] = A CellTox Green Cytotoxicity Assay to monitor cytotoxicity in HEK293 cells - 40 hour (AID 1224871); note: nearly all actives have a fitted effect of over 45% in size
Procedure, shortened: as §3

[5] = qHTS RealTime-Glo MT Cell Viability Assay in HEK293 cells - 16 hour (AID 1224872); note: top concentration of the series differs between compounds; nearly all actives have a fitted effect of over 50% in size
Procedure, shortened: as §2

[6] = qHTS RealTime-Glo MT Cell Viability Assay in HepG2 cells - 8 hour (AID 1224873); note: nearly all actives have a fitted effect of over 55% in size
Procedure, shortened: (§4)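 HepG2 cells mixed with RealTime-Glo MT reagents (NanoLuc plus cell-permeant prosubstrate) were seeded at 600 cells/well, incubated 5 h at 37 C/5% CO2, then pinned with compounds in DMSO; nonlytic luminescence tracked viability during 40 h treatment.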

[7] = qHTS RealTime-Glo MT Cell Viability Assay in HEK293 cells - 40 hour (AID 1224874); conditions: RealTime-Glo luminescence, active compounds read low; note: nearly all actives have a fitted effect of over 50% in size
Procedure, shortened: (§5)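 600 HEK293 cells per well, dispensed already mixed with RealTime-Glo MT reagents. Compound dosing came 5 h later. The same wells were read for luminescence at 0, 8, 16, 24, 32 and 40 h of exposure at 37 C.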

[8] = A CellTox Green Cytotoxicity Assay to monitor cytotoxicity in HEK293 cells - 24 hour (AID 1224875); note: series mostly up to about 77 µM; nearly all actives have a fitted effect of over 45% in size
Procedure, shortened: as §3

[9] = A CellTox Green Cytotoxicity Assay to monitor cytotoxicity in HepG2 cells - 16 hour (AID 1224876); note: nearly all actives have a fitted effect of over 45% in size
Procedure, shortened: (§6)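 First, HepG2 cells (600/well) mixed with reagent were plated; second, after 5 h at 37 C they received compounds via pintool; third, fluorescence was measured at 0 h through 40 h at 8 h intervals.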

[10] = qHTS RealTime-Glo MT Cell Viability Assay in HepG2 cells - 32 hour (AID 1224877); note: nearly all actives have a fitted effect of over 55% in size
Procedure, shortened: as §1

[11] = qHTS RealTime-Glo MT Cell Viability Assay in HEK293 cells - 0 hour (AID 1224880); note: top concentration of the series differs between compounds; nearly all actives have a fitted effect of over 45% in size
Procedure, shortened: as §5

[12] = A CellTox Green Cytotoxicity Assay to monitor cytotoxicity in HepG2 cells - 0 hour (AID 1224882); note: nearly all actives have a fitted effect of over 35% in size
Procedure, shortened: as §6

[13] = A CellTox Green Cytotoxicity Assay to monitor cytotoxicity in HepG2 cells - 32 hour (AID 1224883); note: nearly all actives have a fitted effect of over 50% in size
Procedure, shortened: as §6

[14] = A CellTox Green Cytotoxicity Assay to monitor cytotoxicity in HEK293 cells - 8 hour (AID 1224884); note: nearly all actives have a fitted effect of over 35% in size
Procedure, shortened: as §3

[15] = qHTS RealTime-Glo MT Cell Viability Assay in HepG2 cells - 16 hour (AID 1224885); note: nearly all actives have a fitted effect of over 50% in size
Procedure, shortened: as §1

[16] = qHTS RealTime-Glo MT Cell Viability Assay in HEK293 cells - 24 hour (AID 1224886)
Procedure, shortened: as §2

[17] = A CellTox Green Cytotoxicity Assay to monitor cytotoxicity in HepG2 cells - 40 hour (AID 1224879); note: nearly all actives have a fitted effect of over 40% in size
Procedure, shortened: as §6

[18] = A CellTox Green Cytotoxicity Assay to monitor cytotoxicity in HEK293 cells - 32 hour (AID 1224881); note: nearly all actives have a fitted effect of over 40% in size
Procedure, shortened: as §3

[19] = A CellTox Green Cytotoxicity Assay to monitor cytotoxicity in HepG2 cells - 24 hour (AID 1224878); note: nearly all actives have a fitted effect of over 45% in size
Procedure, shortened: as §6

[20] = qHTS RealTime-Glo MT Cell Viability Assay in HepG2 cells - 40 hour (AID 1224870); note: nearly all actives have a fitted effect of over 50% in size
Procedure, shortened: as §4
% is set by controls: 0 for no effect and ±100 for the full control effect.

CC(C)c1cc(C(C)C)cc(C(C)C)c1
inactive: outcome [1] | outcome [2] | outcome [3] | Potency [4] | outcome [5] | outcome [6] | max response [7] 5.73% | Potency [8] | Potency [9] | outcome [10] | Potency [11] | Potency [12] | Potency [13] | Potency [14] | outcome [15] | outcome [16]

O=Cc1ccc(C(=O)O)cc1
inactive: outcome [1] | outcome [2] | outcome [3] | Potency [4] | outcome [5] | outcome [6] | max response [7] 0.978% | Potency [8] | Potency [9] | outcome [10] | Potency [17] | Potency [11] | Potency [18] | Potency [12] | Potency [13] | Potency [14] | outcome [15] | outcome [16]

O=c1[nH]c(=O)c2cn[nH]c2[nH]1
inactive: outcome [1] | outcome [2] | outcome [3] | Potency [4] | outcome [5] | outcome [6] | max response [7] -0.927% | Potency [8] | Potency [9] | outcome [10] | Potency [19] | Potency [11] | Potency [18] | Potency [12] | Potency [13] | Potency [14] | outcome [15] | outcome [16]

CCCCNCC
inactive: outcome [1] | outcome [2] | outcome [3] | Potency [4] | outcome [5] | outcome [6] | max response [7] -1.39% | Potency [8] | Potency [9] | outcome [10] | Potency [19] | Potency [17] | Potency [11] | Potency [18] | Potency [12] | Potency [13] | Potency [14] | outcome [15] | outcome [16]

CC(C)(Sc1cc(C(C)(C)C)c(O)c(C(C)(C)C)c1)Sc1cc(C(C)(C)C)c(O)c(C(C)(C)C)c1
inactive: outcome [1] | outcome [2] | outcome [3] | Potency [4] | outcome [5] | outcome [6] | max response [7] 3.52% | Potency [8] | Potency [9] | outcome [10] | Potency [19] | Potency [17] | Potency [11] | Potency [18] | Potency [12] | Potency [13] | Potency [14] | outcome [15] | outcome [16]

CC(C)(C)C(=O)NCCCC(=O)O
inactive: outcome [1] | outcome [2] | outcome [3] | Potency [4] | outcome [5] | outcome [6] | max response [7] 5.71% | Potency [8] | Potency [9] | outcome [10] | Potency [17] | Potency [11] | Potency [18] | Potency [12] | Potency [13] | Potency [14] | outcome [15] | outcome [16]

CN(C)CCC[C@@]1(c2ccc(F)cc2)OCc2cc(C#N)ccc21
inactive: outcome [1] | outcome [2] | outcome [3] | Potency [4] | outcome [5] | outcome [6] | max response [7] -9.59% | Potency [9] | outcome [10] | Potency [19] | Potency [17] | Potency [11] | Potency [18] | Potency [12] | Potency [13] | Potency [14] | outcome [15] | outcome [16]

c1coc(Cn2cccc2)c1
inactive: outcome [1] | outcome [2] | outcome [3] | Potency [4] | outcome [6] | max response [7] 2.22% | Potency [9] | outcome [10] | Potency [19] | Potency [17] | Potency [11] | Potency [18] | Potency [12] | Potency [13] | Potency [14] | outcome [15] | outcome [16]

CC(C)(C)C(=O)CCc1ccc(Cl)cc1
inactive: outcome [1] | outcome [2] | outcome [3] | outcome [20] | Potency [4] | outcome [6] | max response [7] 1.49% | Potency [9] | outcome [10] | Potency [19] | Potency [17] | Potency [11] | Potency [18] | Potency [12] | Potency [13] | Potency [14] | outcome [15] | outcome [16]

CCCCCCC(=O)c1ccccc1
inactive: outcome [1] | outcome [2] | outcome [3] | Potency [4] | outcome [6] | max response [7] -0.886% | Potency [8] | Potency [9] | outcome [10] | Potency [19] | Potency [11] | Potency [18] | Potency [12] | Potency [13] | Potency [14] | outcome [15] | outcome [16]

CCCCC(CC)COC(=O)CC#N (stereo not drawn)
inactive: outcome [1] | outcome [2] | outcome [3] | Potency [4] | outcome [5] | outcome [6] | max response [7] 0.0288% | Potency [8] | Potency [9] | outcome [10] | Potency [19] | Potency [17] | Potency [11] | Potency [18] | Potency [12] | Potency [13] | Potency [14] | outcome [15] | outcome [16]

N[C@H]1C(O)O[C@H](CO)[C@@H](O)[C@@H]1O (stereo partly drawn)
inactive: outcome [1] | outcome [2] | outcome [3] | outcome [20] | Potency [4] | outcome [6] | max response [7] -1.72% | Potency [9] | outcome [10] | Potency [19] | Potency [11] | Potency [18] | Potency [12] | Potency [13] | Potency [14] | outcome [15] | outcome [16]

CC(C)(C)c1ccc(C(=O)CCCCl)cc1
inactive: outcome [1] | outcome [2] | outcome [3] | outcome [20] | Potency [4] | outcome [6] | max response [7] -1.09% | Potency [9] | outcome [10] | Potency [19] | Potency [17] | Potency [11] | Potency [18] | Potency [12] | Potency [13] | Potency [14] | outcome [15] | outcome [16]

C=CC(=O)OCC[N+](C)(C)C
inactive: outcome [1] | outcome [2] | outcome [3] | outcome [20] | Potency [4] | outcome [6] | max response [7] 10.3% | Potency [8] | outcome [10] | Potency [19] | Potency [17] | Potency [11] | Potency [18] | Potency [12] | Potency [13] | Potency [14] | outcome [15] | outcome [16]

CCC(C)c1nccnc1OC (stereo not drawn)
inactive: outcome [1] | outcome [2] | outcome [3] | Potency [4] | outcome [5] | outcome [6] | max response [7] 1.32% | Potency [8] | Potency [9] | outcome [10] | Potency [19] | Potency [11] | Potency [18] | Potency [12] | Potency [13] | Potency [14] | outcome [15] | outcome [16]
